The record followed here is ChEMBL document CHEMBL3988442, “University of Dundee, Small-Polar-MMV Screening Library” (2021).

The structures appear in SMILES notation. For some of these results: Results with a measured potency or affinity are listed apart.

Common to all, as to set-up: scale not given: direction of the effect not stated beside the values
Assay [1] has as its target Protein translocase subunit SecA (Escherichia coli (strain K12)) (UniProt P10408). Nature of the assay: Assay to Identify E. coli SecA ATPase Inhibitors. Particulars: 30 µM. In kind it is functional.
The target of assay [2] is T1, Ubiquitin-activating enzyme e1, putative (Leishmania donovani (strain BPK282A1)) (UniProt E9BSI1).
T1 sequence (whole entry): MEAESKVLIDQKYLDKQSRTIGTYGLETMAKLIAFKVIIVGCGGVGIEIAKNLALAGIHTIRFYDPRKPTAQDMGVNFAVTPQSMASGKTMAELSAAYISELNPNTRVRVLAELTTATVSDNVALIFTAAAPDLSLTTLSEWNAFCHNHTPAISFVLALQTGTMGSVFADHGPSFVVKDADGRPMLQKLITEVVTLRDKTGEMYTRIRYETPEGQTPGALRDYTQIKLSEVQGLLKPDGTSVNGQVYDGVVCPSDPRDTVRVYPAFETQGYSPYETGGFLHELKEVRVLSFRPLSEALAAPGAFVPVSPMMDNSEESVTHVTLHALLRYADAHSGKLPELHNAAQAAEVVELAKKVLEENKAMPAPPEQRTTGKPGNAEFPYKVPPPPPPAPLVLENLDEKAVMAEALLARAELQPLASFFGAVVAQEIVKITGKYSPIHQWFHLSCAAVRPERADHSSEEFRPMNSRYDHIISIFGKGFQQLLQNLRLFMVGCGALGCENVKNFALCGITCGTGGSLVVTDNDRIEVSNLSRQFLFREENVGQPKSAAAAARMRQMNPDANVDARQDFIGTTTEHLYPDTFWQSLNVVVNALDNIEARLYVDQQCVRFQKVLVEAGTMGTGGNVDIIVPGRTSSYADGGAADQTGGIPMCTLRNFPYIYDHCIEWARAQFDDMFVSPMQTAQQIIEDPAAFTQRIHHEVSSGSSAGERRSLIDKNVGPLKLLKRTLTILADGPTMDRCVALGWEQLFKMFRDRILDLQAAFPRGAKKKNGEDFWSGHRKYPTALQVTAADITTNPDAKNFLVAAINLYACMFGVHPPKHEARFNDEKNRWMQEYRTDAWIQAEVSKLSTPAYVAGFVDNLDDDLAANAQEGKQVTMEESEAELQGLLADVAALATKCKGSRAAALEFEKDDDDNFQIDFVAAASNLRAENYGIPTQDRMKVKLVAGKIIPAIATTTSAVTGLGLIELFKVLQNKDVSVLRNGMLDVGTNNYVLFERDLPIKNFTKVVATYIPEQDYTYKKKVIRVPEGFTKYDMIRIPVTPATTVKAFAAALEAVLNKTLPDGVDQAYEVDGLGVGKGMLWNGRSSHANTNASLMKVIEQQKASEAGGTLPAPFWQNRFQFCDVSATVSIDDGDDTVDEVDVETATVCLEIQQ
In words: Leishmania donovani Ubiquitin Activating Enzyme (LdE1). In kind it is functional. The note with it: 30 µM.

Assay [3] has as its target AMP-activated protein kinase, AMPK (Homo sapiens) (UniProt P54646+O43741+P54619+Q9UGJ0+Q9Y478+Q13131+Q9UGI9). In words: AMP-dependent Kinase enzyme assay. An in vitro enzyme assay that detects ADP turnover that is directly proportional to AMPK activity. This uses naive AMPK that is activated during the assay with MK-8722. Format: functional. Particulars: 30 µM.
In assay [4] the target is Sialic acid-binding Ig-like lectin 9 (Homo sapiens) (UniProt Q9Y336). Nature of the assay: Hs-Siglec9 ALPHAscreen SOP 20170721. The note with it: 10 µM. (In general: In Alpha technology, singlet oxygen from a donor bead excites a nearby acceptor bead.)
The subject of the next assay is Trypanosoma cruzi. Nature of the assay: Trypanosoma cruzi phosphomannomutase and mannose-1-phosphate guanylyltransferase assay. Format: functional. Particulars: 10 µM.
The target in assay [5] is T2, Arginase-2, mitochondrial (Homo sapiens) (UniProt P78540).
T2 sequence (whole entry): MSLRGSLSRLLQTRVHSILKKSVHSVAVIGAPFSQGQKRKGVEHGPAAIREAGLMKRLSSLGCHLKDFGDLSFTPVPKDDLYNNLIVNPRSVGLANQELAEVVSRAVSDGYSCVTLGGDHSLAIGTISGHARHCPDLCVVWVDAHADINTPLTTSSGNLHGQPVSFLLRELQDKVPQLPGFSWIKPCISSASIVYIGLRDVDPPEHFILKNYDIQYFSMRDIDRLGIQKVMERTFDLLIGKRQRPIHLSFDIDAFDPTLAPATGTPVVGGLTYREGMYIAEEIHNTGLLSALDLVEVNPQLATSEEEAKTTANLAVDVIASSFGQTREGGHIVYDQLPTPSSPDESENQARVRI
In words: in vitro enzyme assay to detect the production of urea directly proportional to the activity of Arginase II. Further: in the data most compounds retested in dose-response had high values. Particulars: 33.3 µM. In kind it is functional.

Assay [6] concerns the target T3, Proteasome subunit beta (Trypanosoma cruzi) (UniProt O96673).
T3 sequence (whole entry): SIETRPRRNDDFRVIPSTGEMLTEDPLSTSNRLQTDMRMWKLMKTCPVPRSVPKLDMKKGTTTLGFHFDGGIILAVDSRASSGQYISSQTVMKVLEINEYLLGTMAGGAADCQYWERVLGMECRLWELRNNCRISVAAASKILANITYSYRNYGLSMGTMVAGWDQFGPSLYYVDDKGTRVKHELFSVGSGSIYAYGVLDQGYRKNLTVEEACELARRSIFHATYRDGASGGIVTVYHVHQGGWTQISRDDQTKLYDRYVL
In words: Trypanosoma cruzi proteasome chymotrypsin-like activity (TcProtChymo) assay. Further: in the data most compounds retested in dose-response had high values. In kind it is functional. Particulars: 9.37 µM.

The species entered for another assay is Homo sapiens. Nature of the assay: To identify inhibition of the IFN signalling (Jak-Stat) pathway via expression of an eGFP reporter gene under the control of an IFN-stimulated response element (ISRE) containing MxA promoter. In kind it is functional. The note with it: 30 µM. (In general: Reporter assays use an easily measured gene product as a stand-in for the process of interest.)

The target of assay [7] is T4, Tyrosyl-tRNA synthetase, putative (Trypanosoma cruzi (strain CL Brener)) (UniProt Q4DSP6).
T4 sequence (whole entry): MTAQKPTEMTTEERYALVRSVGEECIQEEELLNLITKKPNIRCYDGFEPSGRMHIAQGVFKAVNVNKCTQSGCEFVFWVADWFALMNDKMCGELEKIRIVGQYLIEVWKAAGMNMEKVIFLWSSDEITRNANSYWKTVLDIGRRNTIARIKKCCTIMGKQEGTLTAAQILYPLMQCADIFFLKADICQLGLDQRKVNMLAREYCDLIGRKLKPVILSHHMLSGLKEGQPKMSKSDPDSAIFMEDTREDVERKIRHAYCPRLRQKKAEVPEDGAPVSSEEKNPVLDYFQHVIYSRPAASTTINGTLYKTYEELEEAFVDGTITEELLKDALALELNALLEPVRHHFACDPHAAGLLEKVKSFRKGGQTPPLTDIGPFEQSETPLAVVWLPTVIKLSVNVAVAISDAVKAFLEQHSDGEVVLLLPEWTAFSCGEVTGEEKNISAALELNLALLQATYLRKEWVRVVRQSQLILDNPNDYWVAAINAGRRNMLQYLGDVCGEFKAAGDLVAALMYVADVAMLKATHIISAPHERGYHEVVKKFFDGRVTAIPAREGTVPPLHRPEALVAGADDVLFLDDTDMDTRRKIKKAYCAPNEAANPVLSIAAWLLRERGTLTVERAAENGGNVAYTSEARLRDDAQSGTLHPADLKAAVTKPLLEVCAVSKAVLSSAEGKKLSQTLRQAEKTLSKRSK
Nature of the assay: Trypanosoma cruzi tyrosyl tRNA synthetase (TcYRS) _High Tyrosine SOP. Further: in the data most compounds retested in dose-response had high values. Format: functional. The note with it: 30 µM.

Assay [8] has as its target T4, Tyrosyl-tRNA synthetase, putative (Trypanosoma cruzi (strain CL Brener)). In words: Trypanosoma cruzi tyrosyl tRNA synthetase (TcYRS) SOP. In kind it is functional. The note with it: 30 µM.
The target of assay [9] is Chromo domain-containing protein 1 (Saccharomyces cerevisiae (strain ATCC 204508 / S288c) (Baker's yeast)) (UniProt P32657). In words: ScCHD-1 Enzyme Inhibition Assay. Further: in the data most compounds retested in dose-response had high values. Format: functional. Particulars: 30 µM.
Sequence of Chromo domain-containing protein 1 (Saccharomyces cerevisiae (strain ATCC 204508 / S288c) (Baker's yeast)) (P32657 whole entry, the tested form may be a part): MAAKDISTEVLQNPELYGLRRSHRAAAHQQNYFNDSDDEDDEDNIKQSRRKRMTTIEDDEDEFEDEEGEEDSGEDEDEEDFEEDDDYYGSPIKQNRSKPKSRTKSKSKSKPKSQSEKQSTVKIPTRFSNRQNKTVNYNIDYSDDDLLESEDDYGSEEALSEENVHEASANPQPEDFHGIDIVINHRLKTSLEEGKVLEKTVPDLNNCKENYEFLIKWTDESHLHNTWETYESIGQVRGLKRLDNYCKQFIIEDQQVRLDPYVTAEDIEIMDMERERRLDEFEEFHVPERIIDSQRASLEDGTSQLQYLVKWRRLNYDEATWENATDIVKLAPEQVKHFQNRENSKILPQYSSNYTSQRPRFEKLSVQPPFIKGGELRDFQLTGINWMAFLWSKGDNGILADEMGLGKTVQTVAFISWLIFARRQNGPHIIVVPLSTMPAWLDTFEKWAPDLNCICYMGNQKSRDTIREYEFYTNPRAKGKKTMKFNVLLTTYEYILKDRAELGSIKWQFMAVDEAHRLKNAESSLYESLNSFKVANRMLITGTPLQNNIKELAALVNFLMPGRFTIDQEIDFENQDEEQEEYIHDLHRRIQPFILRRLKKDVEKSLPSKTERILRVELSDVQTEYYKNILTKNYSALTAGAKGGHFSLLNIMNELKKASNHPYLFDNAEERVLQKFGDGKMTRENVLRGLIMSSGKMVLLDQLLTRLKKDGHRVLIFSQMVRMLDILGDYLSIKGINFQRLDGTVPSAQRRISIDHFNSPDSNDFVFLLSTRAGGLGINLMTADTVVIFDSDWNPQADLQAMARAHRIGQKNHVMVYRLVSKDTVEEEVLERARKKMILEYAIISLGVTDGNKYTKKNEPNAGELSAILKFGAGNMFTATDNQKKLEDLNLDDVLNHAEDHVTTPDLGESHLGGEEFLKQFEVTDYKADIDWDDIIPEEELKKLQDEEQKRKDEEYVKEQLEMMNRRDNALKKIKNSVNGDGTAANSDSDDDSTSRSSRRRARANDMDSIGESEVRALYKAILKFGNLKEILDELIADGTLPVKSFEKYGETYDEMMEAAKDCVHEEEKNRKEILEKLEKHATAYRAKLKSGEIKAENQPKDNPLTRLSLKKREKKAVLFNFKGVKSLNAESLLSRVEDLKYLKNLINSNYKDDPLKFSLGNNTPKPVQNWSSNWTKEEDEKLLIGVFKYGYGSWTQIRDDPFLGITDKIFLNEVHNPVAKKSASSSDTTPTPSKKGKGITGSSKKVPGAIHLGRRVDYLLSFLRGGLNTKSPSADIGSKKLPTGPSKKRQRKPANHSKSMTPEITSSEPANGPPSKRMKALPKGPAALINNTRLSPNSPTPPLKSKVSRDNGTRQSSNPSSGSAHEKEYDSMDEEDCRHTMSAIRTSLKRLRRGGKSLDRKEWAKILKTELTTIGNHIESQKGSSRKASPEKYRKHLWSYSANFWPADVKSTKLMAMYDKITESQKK

Sequence of Sialic acid-binding Ig-like lectin 9 (Homo sapiens) (Q9Y336 whole entry): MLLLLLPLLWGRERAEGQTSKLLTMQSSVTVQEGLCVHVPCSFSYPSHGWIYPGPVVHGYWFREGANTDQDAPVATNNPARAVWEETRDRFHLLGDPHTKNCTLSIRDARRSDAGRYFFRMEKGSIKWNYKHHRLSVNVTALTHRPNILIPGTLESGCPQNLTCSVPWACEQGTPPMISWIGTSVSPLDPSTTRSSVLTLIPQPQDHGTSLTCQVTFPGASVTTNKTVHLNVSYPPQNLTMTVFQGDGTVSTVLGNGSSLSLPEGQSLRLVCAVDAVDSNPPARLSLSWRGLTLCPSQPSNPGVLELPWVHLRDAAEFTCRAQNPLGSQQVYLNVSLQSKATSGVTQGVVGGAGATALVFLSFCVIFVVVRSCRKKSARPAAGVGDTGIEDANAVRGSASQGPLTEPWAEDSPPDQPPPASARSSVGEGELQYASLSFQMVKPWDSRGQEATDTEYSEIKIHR
Sequence of Protein translocase subunit SecA (Escherichia coli (strain K12)) (P10408 whole entry): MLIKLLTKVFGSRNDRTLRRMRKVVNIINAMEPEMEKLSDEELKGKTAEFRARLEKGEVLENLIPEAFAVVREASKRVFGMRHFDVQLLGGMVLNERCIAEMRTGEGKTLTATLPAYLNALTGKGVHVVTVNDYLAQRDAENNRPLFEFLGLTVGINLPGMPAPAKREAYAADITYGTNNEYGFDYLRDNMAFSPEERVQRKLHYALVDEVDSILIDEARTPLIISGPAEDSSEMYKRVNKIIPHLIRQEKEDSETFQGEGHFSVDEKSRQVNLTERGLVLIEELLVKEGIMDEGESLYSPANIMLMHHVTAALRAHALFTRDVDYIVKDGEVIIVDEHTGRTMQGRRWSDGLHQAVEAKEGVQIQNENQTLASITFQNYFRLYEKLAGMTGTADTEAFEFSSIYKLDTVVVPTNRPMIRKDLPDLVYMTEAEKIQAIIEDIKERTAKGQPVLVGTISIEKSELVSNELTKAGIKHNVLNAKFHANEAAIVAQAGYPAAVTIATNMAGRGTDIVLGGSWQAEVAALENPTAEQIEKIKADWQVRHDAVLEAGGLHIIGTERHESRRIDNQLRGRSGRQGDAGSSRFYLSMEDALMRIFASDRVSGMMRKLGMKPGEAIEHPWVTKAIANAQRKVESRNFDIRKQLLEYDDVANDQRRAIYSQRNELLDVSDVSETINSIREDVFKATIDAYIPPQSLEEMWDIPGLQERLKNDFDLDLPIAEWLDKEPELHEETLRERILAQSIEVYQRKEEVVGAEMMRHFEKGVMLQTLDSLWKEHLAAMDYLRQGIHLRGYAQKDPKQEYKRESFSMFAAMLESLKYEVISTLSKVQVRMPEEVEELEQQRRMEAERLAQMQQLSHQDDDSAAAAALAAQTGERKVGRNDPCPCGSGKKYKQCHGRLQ

`O=C(NCCOc1ncc(Cl)cc1Cl)c1ccncc1`: the Percent Effect in [1] is -9.07%; in assay [2], 0%; in assay [3] it was 3.95%; in assay [4] it was 4.2%; in the assay on Trypanosoma cruzi, -5.27%; in [5], -1.67%. The Percent Effect is 9.72% in [6]; 14.8% in the assay filed under Homo sapiens; 7.92% in [7]; 8.54% in [8]; -3.07% in assay [9].
For `COCCN(C)C[C@@H]1CN(C(=O)c2cccc(C(F)(F)F)c2)C[C@@H]1CO`, the Percent Effect in assay [1] is -0.782%; in assay [2], 2.7%; in assay [3], 1.75%; in assay [4], 21.1%; in the assay with Trypanosoma cruzi it was 5.79%; in assay [5], 10%. Also, the Percent Effect in assay [6] was 13.4%; in the assay filed under Homo sapiens it was -3.37%; in assay [7], 2.65%; in [8], 14.6%; in [9], -4.78%.
For the molecule `CS(=O)(=O)NC[C@]12COC[C@H]1CN(C(=O)Cc1ccccc1F)C2`, the Percent Effect in assay [1] is 0.295%; in assay [2], -101%; in assay [3] it was 5.66%; in assay [4], -7.42%; in the assay on Trypanosoma cruzi, -7.2%; in assay [5] it was -4.52%. In addition, the Percent Effect was 6.44% in assay [6]; -5.85% in the assay listed under Homo sapiens; -125% in assay [7]; -232% in [8]; -6.07% in assay [9].
For `CC[C@H](C)[C@H](NC(=O)c1ccccc1-n1cnnn1)C(=O)OC`, the Percent Effect was -2.24% in [1]; -4% in assay [2]; 6.42% in [3]; -4.83% in assay [4]; -14.2% with Trypanosoma cruzi; -9.33% in assay [5]. Further, the Percent Effect was 1.85% in assay [6]; -2.35% in the assay listed under Homo sapiens; -1.06% in [7]; -12.8% in [8]; 1.23% in assay [9].
Take `CC(O)CN1CCC(CNCc2ccc(S(C)(=O)=O)cc2)CC1` (stereo unspecified): the Percent Effect is -2% in assay [1]; 19.2% in [2]; -8.77% in assay [3]; 13.4% in assay [4]; 2.15% with Trypanosoma cruzi; 8.64% in [5]. Also, the Percent Effect was 24.5% in assay [6]; 5.76% in the assay listed under Homo sapiens; 4.3% in [7]; 15% in assay [8]; -7.9% in [9].
For the molecule `Cc1nc(C)c(C(=O)NCCNC(=O)Cc2ccccc2)s1`, the Percent Effect in assay [1] is -3.47%; in [2], 16.2%; in assay [3], -4.83%; in [4] it was 1.88%; in the assay with Trypanosoma cruzi, -4.36%; in assay [5], -2.4%. The Percent Effect in assay [6] is 16.7%; in the assay listed under Homo sapiens it was 11.2%; in [7] it was 7.92%; in [8], 18.3%; in [9], -2.99%.
Regarding `O=C(Nc1ccccn1)C1=NN(c2ccccc2)C(=O)CN1`, the Percent Effect is 0.648% in assay [1]; 25.3% in assay [2]; -3.03% in assay [3]; -13.4% in [4]; 1.6% in the assay with Trypanosoma cruzi; -5.32% in [5]. The Percent Effect is 11.9% in assay [6]; 9.82% in the assay filed under Homo sapiens; 6.4% in assay [7]; 24.1% in assay [8]; -12.2% in assay [9].
`Cc1ncsc1C(=O)NCCSCCCO`: the Percent Effect in [1] was 1.26%; in assay [2] it was 16.2%; in assay [3], -5.95%; in [4] it was -2.14%; in the assay with Trypanosoma cruzi it was 1.02%; in [5], -1.29%. In addition, the Percent Effect in assay [6] was 15.4%; in the assay filed under Homo sapiens, -0.639%; in assay [7] it was 4.95%; in assay [8] it was 15.8%; in assay [9], -4.16%.
Take `CNc1nc(CNC(=O)Nc2cccc(F)c2)cs1`: the Percent Effect in assay [1] is -4.85%; in [2], 8.11%; in assay [3], -3.94%; in assay [4], 12.7%; with Trypanosoma cruzi it was -1.39%; in [5], -4.99%. The Percent Effect in assay [6] came to 1.62%; in the assay listed under Homo sapiens it was 1.99%; in assay [7], 5.94%; in [8] it was 6.1%; in assay [9], 8.34%.
As to `Cc1cnn(CC2CCCCN2C(=O)CN(C)C2CC2)c1` (stereo unspecified), the Percent Effect in assay [1] was 0.161%; in assay [2], 26.6%; in assay [3] it was -0.801%; in assay [4] it was -3.2%; with Trypanosoma cruzi it was -0.103%; in assay [5] it was -1.94%. The Percent Effect in assay [6] was 16.8%; in the assay filed under Homo sapiens, -1.15%; in assay [7], 6.25%; in assay [8] it was 15.2%; in assay [9], -24%.
Regarding `CNC(=O)c1cccc(C2CNCCN2C)c1` (stereo unspecified), the Percent Effect is 1.64% in assay [1]; 14.9% in assay [2]; 4.3% in assay [3]; -1.87% in assay [4]; -2.96% in the assay on Trypanosoma cruzi; 7.19% in assay [5]. For the same molecule, the Percent Effect in [6] was 12.2%; in the assay filed under Homo sapiens, -5.37%; in assay [7] it was 0%; in [8], 6.49%; in assay [9], -5.34%.
